The source of these data is ChEMBL document CHEMBL1157539, “Thousands of chemical starting points for antimalarial lead identification” (Nature, 2010).

What all share (type): functional
The subject of assay [1] is Plasmodium falciparum. Put plainly: GSK_TCMDC: Inhibition of Plasmodium falciparum 3D7 in whole red blood cells, using parasite LDH activity as an index of growth. Test compounds present at 2uM.
For assay [2], the system named is Plasmodium falciparum. Put plainly: GSK_TCMDC: Inhibition of Plasmodium falciparum Dd2 in whole red blood cells, using parasite LDH activity as an index of growth. Test compounds present at 2uM.
A further assay deals with HepG2. Description: GSK_TCMDC: Percent inhibition of human HepG2 cell line. Test compounds present at 10uM.

Regarding `O=C(Oc1ccc(Cl)cc1C(=O)Nc1ccc([N+](=O)[O-])cc1Cl)c1ccccc1`, the Inhibition (commonly the change of the read-out against control, counted positive when it falls) in the assay with Plasmodium falciparum [1] was 97%; in the assay on Plasmodium falciparum [2], 19%; in the assay on HepG2, 88%.
Taken in the same sequence, the figures for `Cc1[nH]n(-c2cccc(C(F)(F)F)c2)c(=O)c1-c1ccc(Cl)cc1` were 98%, 25% and 7%.
Taken in the same sequence, the figures for `c1ccc(-c2cccnn2)cc1` were 98%, 6% and 0%.
Taken in the same sequence, the figures for `Clc1ccc2c(NN=Cc3cccnc3)ccnc2c1` were 100%, 86% and 0%.
`Cc1cccc(NC(=O)N(Cc2cc3cc(C)cc(C)c3[nH]c2=O)C2CC2)c1`: the Inhibition in the assay with Plasmodium falciparum [1] was found to be 97%; with Plasmodium falciparum [2], 94%; in the assay on HepG2 it was 3%.
The matching figures for `CC(C)c1sc(N2CCN(C)CC2)nc1C(=O)NCCc1ccc(Cl)c(Cl)c1.O=C(O)C(F)(F)F`: 98%, 79% and 10%.
The matching figures for `CO/C(=C\C=C\c1cc2cc(Cl)c(Cl)cc2[nH]1)C(=O)NCCCN1CCCC[C@H]1C`: 100%, 91% and 41%.
With `Cc1ccc(O)cc1Nc1ccnc2cc(-c3cccc(CNCCS(C)(=O)=O)c3)ccc12`, the Inhibition with Plasmodium falciparum [1] is listed as 99%; in the assay on Plasmodium falciparum [2], 100%; with HepG2, 9%.
`CCCN(CCC)CCCNc1ccc(C(=O)Nc2ccc(OCC)cc2)cc1[N+](=O)[O-]`: the Inhibition in the assay with Plasmodium falciparum [1] was found to be 89%; in the assay with Plasmodium falciparum [2], 2%; in the assay with HepG2, 7%.
The matching figures for `COc1ccc(COc2c(OC)cc(Cc3cnc(N)nc3N)cc2OC)cc1`: 90%, 23% and 5%.
`COc1ccc(CCNc2ccnc3cc(Cl)ccc23)cc1OC.Cl`: the Inhibition with Plasmodium falciparum [1] was determined as 100%; in the assay on Plasmodium falciparum [2] it was 92%; with HepG2 it was 4%.
Taken in the same sequence, the figures for `CN1c2ccccc2Sc2cc(CNCCSCCNCc3ccc4c(c3)Sc3ccccc3N4C)ccc21.Cl` were 84%, 44% and 58%.
Consider `CCOc1cc(C2C(C(=O)OC(C)C)=C(C)NC3=C2C(=O)CC(c2ccc(Cl)cc2)C3)ccc1OC(C)=O` (configuration not stated), for which the values for the Inhibition in the assay with Plasmodium falciparum [1], in the assay with Plasmodium falciparum [2] and with HepG2 were 90%, 20% and 16%, respectively.
The matching figures for `O=C(/C=C/c1ccc(Cl)c(Cl)c1)NCCCCCN1CCCN(C(=S)Nc2cccc(Cl)c2)CC1`: 93%, 7% and 19%.
Taken in the same sequence, the figures for `O=C(Nc1cccc(OCCN2CCCC2)c1)Nc1ccc(Cl)c(Cl)c1.O=C(O)C(F)(F)F` were 98%, 22% and 3%.
Taken in the same sequence, the figures for `COc1ccc2ncc(C)c(CCN3CCC(NCc4ccc5c(n4)NC(=O)CS5)CC3)c2c1.Cl` were 100%, 53% and 14%.
For the molecule `O=C(Cc1ccc(Nc2nccc(Nc3cccc4[nH]ncc34)n2)cc1)Nc1ccc(C(F)(F)F)cc1`, the Inhibition with Plasmodium falciparum [1] is recorded as 100%; in the assay on Plasmodium falciparum [2] it was 69%; in the assay on HepG2, 12%.
The matching figures for `Fc1ccc2[nH]ccc(=NN=CC=Cc3ccccc3)c2c1`: 96%, 77% and 29%.
The matching figures for `Cc1cc(N2CC=CCC2)nc(NC(=N)Nc2ccc(Br)cc2)n1`: 98%, 41% and 10%.
On to `Cc1cccc2nc(-c3ccc(-c4cccc(NC(=O)Nc5ccc(Cl)c(Cl)c5)c4)s3)[nH]c12`, for which the figures for the Inhibition with Plasmodium falciparum [1], in the assay on Plasmodium falciparum [2] and in the assay with HepG2 were 100%, 36% and 46%, respectively.
The matching figures for `O=C(Nc1cccc(-c2cccc(-c3nc4ccccc4[nH]3)c2)c1)c1cccnc1`: 95%, 14% and 12%.
The matching figures for `CN(C)CC(O)C(O)(c1ccccc1)c1ccc(F)cc1.Cl` (configuration not stated): 93%, 10% and 0%.
The matching figures for `COc1cc(NC(=O)/C=C/c2cc(F)cc(F)c2F)cc(OCCN2CCCCC2)c1.O=C(O)C(=O)O`: 100%, 80% and 10%.
For `Nc1cccc(-c2ccc3ccnc(N)c3c2)c1`, the values for the Inhibition in the assay on Plasmodium falciparum [1], in the assay on Plasmodium falciparum [2] and in the assay with HepG2 were 91%, 66% and 30%, respectively.
For `Cl.Nc1nc(Nc2ccc(Cl)cc2)nc2ccccc12`, the results for the Inhibition in the assay with Plasmodium falciparum [1], with Plasmodium falciparum [2] and in the assay on HepG2 were 100%, 21% and 6%, respectively.
The matching figures for `CN1CCN(CCCN(Cc2ccc(-c3cccc(CNC4CCCC4)c3)cc2)C(=O)Nc2ccccc2)CC1.O=C(O)C(F)(F)F`: 92%, 76% and 28%.
`CCOc1cc(C(=O)Nc2ccc3nc(N4CCN(C)CC4)cc(C)c3c2)cc(OCC)c1OCC`: the Inhibition turned out to be 97% in the assay on Plasmodium falciparum [1], 50% in the assay on Plasmodium falciparum [2] and 14% with HepG2.
The matching figures for `FC(F)(F)c1cccc(CNCC2CCN(CC3CCCCC3)CC2)c1.O=C(O)C(F)(F)F`: 100%, 24% and 21%.
Taken in the same sequence, the figures for `Cc1nc(-c2ccc(-c3ccc(NC(=O)c4coc5ccc(N6CC(C)NC(C)C6)cc45)cc3)c(C)c2)no1.Cl` (configuration not stated) were 100%, 88% and 1%.
